# Measured values taken from PubChem BioAssay AID686971 (National Center for Advancing Translational Sciences (NCATS), 2013).
# Hit rate of the full screen: of about 360,000 compounds, about 7,500 (2.1%) were called active. Another 8% or so got no clear call; they are omitted. Calls come from the whole dose curve; as a rule, active = well fitted cell-killing curve with a large enough effect; inconclusive = small, poorly fitted or top-dose-only effect, or effect the other way, or another doubt; inactive = no such curve, though single readings can be large or run the other way. The list comes from a sample in which actives are over-represented; it also holds similar structures and randomly drawn compounds. Where a call stands in place of a potency, no number is given.
# Assay: qHTS for induction of synthetic lethality in tumor cells producing 2HG: qHTS for the HT-1080-IDH1KD cell line
# Conditions: HT-1080 IDH1 knockdown viability, ATP luminescence, 48 h; series mostly up to 46.1 µM
# In short: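 Luminescent ATP read-out (CellTiter-Glo, 10 min at room temperature) after 48 h compound exposure at 37 °C gave viability of IDH1-knockdown HT-1080 cells. Activity was normalised to DMSO and cell-free wells, then fitted as concentration-response curves.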
# Potency is the fitted concentration of half-maximal effect.
row,SMILES,Potency
1,CCOc1ccc(NC(=O)c2cc(C)nc3ccccc23)cc1,inactive
2,C[C@@H]1CN([C@H](C)CO)C(=O)CCCn2nncc2CO[C@@H]1CN(C)S(=O)(=O)c1cccc(C#N)c1,inactive
3,O=S1(=O)CC(N2CCSCC2)CN1Cc1cn(Cc2cccc(Cl)c2)nn1 (stereo not given),inactive
4,CC(=O)Nc1cccc(Nc2ccc(C#N)cc2)c1,inactive
5,CCOc1cc(/C=N/NC(=O)c2ccncc2)cc(Br)c1O,inactive
6,COc1ccc2c(c1OC)C(=O)OC2Nc1nc(-c2ccccc2)cs1 (stereo not given),10.3 µM (active)
7,O=C(CCCn1c(=O)[nH]c2cc(Cl)ccc2c1=O)NCCN1CCN(c2ccccc2)CC1,inactive
8,CC1(C)OC(=O)C2=C(CC(c3ccccc3)OC2CCc2ccccc2)O1 (stereo not given),inactive
9,C=CCSc1nsc(NC(=O)Nc2cccc(C(C)=O)c2)n1,16.4 µM (active)
10,Cc1nc(N=C(N)N)nc2c(C)cccc12,32.6 µM (active)
11,O=C(Nc1ccccc1)c1ccccc1Br,inactive
12,CCCCC(=O)N(C)c1c(CC)nc2c(OCc3ccc(S(C)(=O)=O)cc3)cccn12,inactive
13,O=C(NNC(=O)C1CCC1)c1ccccc1,inactive
14,CCCC(=O)N1CCC1(C)C(=O)Nc1ccc(-n2cncn2)cc1 (stereo not given),inactive
15,CSc1ccccc1C(=O)Nc1cccc(C(C)=O)c1,inactive
16,CC(=O)OCC(C)n1c(=O)c2ccccc2n1C(C)=O (stereo not given),inactive
17,COc1ccc(-c2csc(Nc3ccc(O)cc3)n2)cc1,6.51 µM (active)
18,Cn1c(Nc2ccc(F)cc2)nc2cc(-c3ccsc3)sc2c1=O,inactive
19,CC(=NNC(N)=O)C1CC2CCC1CC2 (stereo not given),inactive
20,Cc1cc(C(=O)OCC(=O)NCc2ccco2)c(C)n1-c1ccccc1,3.66 µM (active)
21,COc1ccc(OC)c(C2C3=C(N=c4s/c(=C\c5cccc(O)c5)c(=O)n42)c2ccccc2CC3)c1 (stereo not given),20.6 µM (active)
22,CC1CN(C(=O)CCC(=O)NC2CCN(Cc3ccccc3)CC2)c2ccccc2O1 (stereo not given),inactive
23,O=C(NCCc1cccc(F)c1)C1CC(O)CN1C(=O)Nc1ccccc1 (stereo not given),inactive
24,Cc1cccc(NC(=O)c2nc(S(=O)(=O)Cc3ccccc3)ncc2Cl)c1,6.51 µM (active)

row,SMILES,Potency
1,O=C(Nc1ccc(Cl)cn1)c1ccccc1-c1ccccc1,inactive
2,Cc1sc2nc(-c3ccccc3F)oc(=O)c2c1C,inactive
3,CN1OC[C@@H]2CN(S(=O)(=O)c3cccc4ccccc34)[C@H](c3ccc(N4CCCCC4)cc3)C[C@@H]21,inactive
4,CCc1nc2c(OCCOc3ccc(F)cc3)cccn2c1N(C)C(=O)c1ccccc1F,inactive
5,COc1ccc(S(=O)(=O)NC(=O)C2(C)CCN2C(=O)c2ccccc2CCc2ccccc2)cc1 (stereo not given),inactive
6,CC(=O)c1ccc(Nc2nc(C(N)c3ccccc3)cs2)cc1 (stereo not given),inactive
7,CC1(C)Cc2cccc(OCC(=O)NCc3ccccc3)c2O1,inactive
8,C[C@@H]1CN([C@@H](C)CO)S(=O)(=O)c2ccc(-c3ccc(C(=O)N(C)C)cc3)cc2O[C@@H]1CN(C)Cc1ccccc1C(=O)O,inactive
9,Cc1cc(C(=O)N2CCCC2(C)C(=O)O)c(C)o1 (stereo not given),inactive
10,COc1ccc(-c2nnc(-c3ccc4ccccc4c3)o2)cc1,inactive
11,CC(C)c1nccn1S(=O)(=O)c1cc([N+](=O)[O-])ccc1Cl,inactive
12,CCOC(=O)/C(=N\Nc1ccccc1Cl)N(C)C1CCS(=O)(=O)C1 (stereo not given),inactive
13,COCCCNC(=O)c1ccc(-c2c(C)noc2C)c2ccoc12,inactive
14,O=C(CSc1nnc(-c2ccccn2)n1-c1ccccc1)Nc1ccc2c(c1)OCO2,23.1 µM (active)
15,COc1cc(C(=O)OCCCN2CCOCC2)cc(OC)c1OC,inactive
16,CC(C)Cc1ccc(-c2cc3nc(NCc4cccc(Cl)c4)ccn3n2)cc1,20.6 µM (active)
17,Cc1ccc([C@@H]2CC(=O)[C@@H]3CN(S(=O)(=O)c4ccc(C)cc4)[C@H](c4ccccc4F)C[C@@H]3N2S(=O)(=O)c2ccc(Cl)cc2)cc1,inactive
18,Cc1cc(C)cc(C(=O)NCCN2CCOCC2)c1,inactive
19,O=C(Oc1ccc([N+](=O)[O-])cc1)c1ccc2ccccc2n1,inactive
20,CCOc1ccc(-c2cc(C(=O)N/N=C/c3ccc(O)cc3)c3ccccc3n2)cc1,5.8 µM (active)
21,CCN(CC)CCn1c(/N=C/c2cc(Br)ccc2O)nc2ccccc21,inactive
22,CN1CCN(C(=O)c2ccc(-c3cc4nc(NCc5cccnc5)n(C)c(=O)c4s3)cc2)CC1,inactive
23,CCCNC(=O)C1(C)CCN1C(=O)C1(c2ccccc2)CC1 (stereo not given),inactive
24,Nc1nonc1-n1nnc(C(=O)N/N=C/c2ccccc2O)c1CN1CCCC1,14.6 µM (active)

row,SMILES,Potency
1,CN(C)CCCOc1ccc(-c2ccc3nccn3c2)cn1,inactive
2,CC(=O)c1ccc(OCC(=O)N(C)C2CCS(=O)(=O)C2)cc1 (stereo not given),inactive
3,O=C(NC1CCCC1)C1c2ccccc2OCC(=O)N1Cc1ccccc1 (stereo not given),inactive
4,CN1CN(C)c2ccc([N+](=O)[O-])c3cccc1c23,inactive
5,COc1cccc(-c2cc3nc(NCCOc4ccccc4Cl)n(C)c(=O)c3s2)c1,inactive
6,COc1ccc(S(=O)(=O)N2CCC(C(=O)NCc3ccco3)CC2)cc1C,inactive
7,CC(=N\NC(=O)c1cc(Br)ccc1O)/C(=N/O)C(=O)Nc1ccccc1,16.4 µM (active)
8,Cc1cc2nc(-c3ccco3)c(Cc3cccc(F)c3)n2c(C)c1Br,20.6 µM (active)
9,COc1cc2c(cc1OC)CN(C(=O)c1cc(=O)c3ccccc3o1)CC2,5.8 µM (active)
10,CCc1ccc(NC(=O)Cn2nnc(C(=O)NCc3ccc(OC)cc3)c2N)cc1,inactive
11,Nc1[nH]c(C(=O)c2ccccc2)c(-c2ccncc2)c1C(=O)NCc1cccc2ccccc12,inactive
12,COC(=O)Cc1ccc(OCC(=O)Nc2ccc(OC(F)(F)F)cc2)cc1,inactive
13,O=C(COC(=O)c1ccccc1C(=O)N1CCN(c2ccccc2)CC1)NCc1ccccc1,inactive
14,CCc1nc2c(OCCOc3ccccc3)cccn2c1N(C)C(=O)c1ccccc1F,inactive
15,CC1Cc2[nH][nH]c(=O)c2C(C2CCCC2)O1 (stereo not given),inactive
16,COc1ccc(C(=O)NN(C)c2nc(-c3ccccc3)cc(C)c2S(C)(=O)=O)cc1,inactive
17,COc1cc2ccccc2cc1C(=O)N1CCOCC1,inactive
18,C[C@@H]1CN([C@H](C)CO)S(=O)(=O)c2ccc(C#C[C@@H](C)O)cc2O[C@@H]1CN(C)Cc1ccc(-c2ccccc2)cc1,inactive
19,CCc1ccc(CNC(=O)C2CC(=O)N(CCc3ccc(C)cc3)C2)cc1 (stereo not given),inactive
20,O=c1[nH]c(CCl)nc2cc(-c3ccc(Cl)cc3)sc12,11.6 µM (active)
21,COc1ccc(-c2c(C#N)cnc(C)c2C)c(O)c1OC,inactive
22,Cc1ccc(NC(=S)N(CCCN2CCCC2)Cc2cccn2Cc2ccc(Cl)cc2)cc1,23.1 µM (active)
23,CC1=C(C(=O)N2CCOCC2)CC(CC(=O)NCCN2CCOCC2)C(=O)N1CCC1=CCCCC1 (stereo not given),inactive
24,CNc1cnc(-c2cc(OC)c(OC)c(OC)c2)cn1,inactive

row,SMILES,Potency
1,OC[C@@H]1CN(Cc2ccc(-c3ccccc3)cc2)C[C@H](n2cnc3c(NC4CCCC4)ncnc32)O1,20.6 µM (active)
2,C[C@H](O)[C@@H]1C(=O)N2CCc3c([nH]c4ccccc34)[C@@H]2C[C@@H]1N(C)C(=O)Nc1ccc(F)cc1,inactive
3,O=C(NCc1ccccc1)C1c2ccccc2OCC(=O)N1C1CC1 (stereo not given),inactive
4,Brc1ccc2nc(-c3ccccc3)c(Cc3ccccc3)n2c1,inactive
5,COc1ccc(-c2cc(C(=O)NCCCN3CCOCC3)no2)cc1,inactive
6,CC1(C(=O)Nc2ccc3c(c2)OCCO3)CN(S(C)(=O)=O)CC(=O)N1Cc1cccc(F)c1 (stereo not given),inactive
7,COc1cc(/C=N/NC(=O)c2ccoc2C)ccc1OCCN1CCCCC1,inactive
8,CCc1ccc(CNC(=O)C2CCN(c3nnc(C)c4c(C)n(-c5ccc(C)cc5)nc34)CC2)cc1,14.6 µM (active)
9,COc1ccc(S(=O)(=O)N2CCC(C(=O)NCCC(=O)NCCc3cccc(F)c3)CC2)cc1,inactive
10,N#Cc1cccc(NC(=O)c2cc(C3CCCCN3C(=O)CCc3ccccc3)on2)c1 (stereo not given),inactive
11,Cc1cc2c3ccccc3[nH]c(=O)n2n1,inactive
12,CCOC(=O)C(C(=O)OCC)C(C#N)c1ccccc1 (stereo not given),inactive
13,COc1ccc(NC(=O)CCCOc2ccc(C(C)=O)cc2)cc1S(=O)(=O)N1CCCCC1,inactive
14,Cc1ccc(-c2ccc(C3=CC(=O)CC(C)(C)C3=O)cc2)cc1,inactive
15,Oc1c(Br)cccc1/C=N/Nc1c(F)c(F)c(F)c(F)c1F,inactive
16,O=C(NCCO)c1cccc(-c2cccc3nccn23)c1,inactive
17,Cc1nc(-c2ccc(Cl)cc2)sc1C(=O)CBr,inactive
18,CCN1CCN(c2ccc([N+](=O)[O-])cc2C(=O)c2ccc(Cl)cc2)CC1,23.1 µM (active)
19,O=S1(=O)CC(N2CCN(c3ccccn3)CC2)CN1Cc1ccc(F)cc1 (stereo not given),inactive
20,COc1ccc(C(C(=O)NCc2ccccc2)n2c(=O)c(-c3ccccc3)nc3ccccc32)cc1 (stereo not given),inactive
21,O=C(NOCc1ccccc1)c1cccc([N+](=O)[O-])c1,inactive
22,c1ccc2c(c1)nnn2-c1ccncc1,inactive
23,COc1cc(CNc2ncnc3c2ncn3[C@H]2CN(Cc3cccs3)C[C@@H](CO)O2)cc(OC)c1OC,inactive
